Screens (PubChem BioAssay)
CHT allo act = allosteric activators of human choline transporter CHT | actives 0.49% (n = 310,000) | AID 488977 | Q9GZV3 | B-score at 10 µM | CHT-expressing cells, membrane potential dye, choline EC20; stronger effect = higher value; LV-AA mutant CHT in HEK293 cells;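 active = initial fluorescence not abnormally high and integrated response B-score, plate-corrected, over 3 SD above library mean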
Target sequence (Q9GZV3 whole entry, looked up): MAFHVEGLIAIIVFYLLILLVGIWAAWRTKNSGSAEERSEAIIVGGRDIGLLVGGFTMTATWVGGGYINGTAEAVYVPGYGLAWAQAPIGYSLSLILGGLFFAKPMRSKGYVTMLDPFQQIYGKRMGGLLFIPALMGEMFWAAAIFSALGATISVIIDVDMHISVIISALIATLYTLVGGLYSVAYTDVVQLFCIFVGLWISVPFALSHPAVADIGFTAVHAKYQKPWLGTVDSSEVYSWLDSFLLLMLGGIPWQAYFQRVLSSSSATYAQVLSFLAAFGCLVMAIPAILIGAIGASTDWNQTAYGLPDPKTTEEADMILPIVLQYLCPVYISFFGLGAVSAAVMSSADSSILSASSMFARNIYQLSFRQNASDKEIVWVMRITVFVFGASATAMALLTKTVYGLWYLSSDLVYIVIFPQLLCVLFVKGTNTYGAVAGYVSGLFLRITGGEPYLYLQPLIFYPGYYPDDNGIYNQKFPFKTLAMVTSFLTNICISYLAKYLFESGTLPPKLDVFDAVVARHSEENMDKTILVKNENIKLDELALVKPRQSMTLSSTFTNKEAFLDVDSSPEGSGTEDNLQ
H9c2 TAG inh = reduces triacylglycerol accumulation in H9c2 cells. Nile Red lipid (TAG) fluorescence; cells loaded with 200 µM oleic acid. inhibition, % at 12.5 µM. actives 0.66% (n = 230,000). AID 651582;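 active = pattern-corrected inhibition of lipid staining of at least 50% with the nuclear-stain viability signal not falling by more than 50%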;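 also: 0% = DMSO wells and 100% = triacsin C control wells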
CHT inh = human CHT choline transport inhibition. Q9GZV3. CHT-expressing cells, membrane potential dye, choline response; stronger effect = lower value. AID 488975. actives 0.86% (n = 310,000). B-score at 10 µM;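 active = B-score over 3 SD under the library average, and starting fluorescence ratio not unusually high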;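 also: choline stimulus applied at its EC90 after an EC20 pre-addition; B-score computed on integrated fluorescence ratio after choline addition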
Kir21 inh = Kir2.1 (mouse) channel inhibition. P35561. HEK293-Kir2.1, FluxOR thallium flux fluorescence; stronger effect = lower value. B-score at 10 µM. actives 0.85% (n = 310,000). AID 1672;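 active = fluorescence ratio B-score at or below minus 3 SD of library scores, with starting-brightness B-score within 2 SD, cut at about -4.2 in these data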;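 also: channel flux triggered by added potassium and thallium sulfate stimulus; B-score of peak minus minimum fluorescence over baseline after thallium stimulus; more negative B-score means stronger Kir2.1 block with less thallium influx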
H9c2 TAG conf = confirmation of triacylglycerol accumulation inhibitors; shares compounds with H9c2 TAG inh; H9c2 lipid accumulation, Nile Red fluorescence; cells loaded with 200 µM oleic acid; inhibition, % at 12.5 µM; actives 71% (n = 990);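 active = mean inhibition across replicates of 40% or more; inactive = mean inhibition below 40%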;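 also: plate controls were DMSO only wells for no effect and Triacsin C treated wells for full effect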
* hit, by the source's call; i = inactive; . = not tested or not shown; ! = a repeat was not active. This is a sample that favours compounds with a hit; in the whole collection about 2% have one here.

SMILES	CHT allo act	H9c2 TAG inh	CHT inh	Kir21 inh	H9c2 TAG conf
COc1ccc(C2=C(C=Nc3c(C)n(C)n(-c4ccccc4)c3=O)C(c3ccccc3C)c3ccccc3O2)cc1OC (configuration not stated)	i	61.1*	i	-1.04	32.4
Cc1c(C(=O)NCCC2=CCCCC2)oc2ccc(S(=O)(=O)N3CCC4(CC3)OCCO4)cc12	i	52.2*	i	-1.48	33.2
O=C(Nc1ccc(N2CCCCC2)cc1)c1cc([N+](=O)[O-])cc([N+](=O)[O-])c1	i	.	i	0.1	.
Cc1noc(C)c1S(=O)(=O)N1CCC(C(=O)O)CC1	.	-0.2	.	.	.
Nc1c(Cl)cc(-c2csc(N3CCCC3c3nc4cc(Cl)c(N5CCCCC5)cc4n3CCCO)n2)cc1Cl (configuration not stated)	i	92.8*	i	-0.23	127.8*
COc1cccc(C2c3cc4c(cc3OC(NNC(N)=O)C2C)OCO4)c1O (configuration not stated)	.	61.6*	.	.	51.9*
Cc1ccc([N+](=O)[O-])cc1N	i	-4.5	i	-0.05	.
Clc1ccc(-c2csc(NNC3=NCCCCC3)n2)cc1	i	148.1*	i	0.05	132.2*
COc1cc(-c2cnc3c(NC=O)cc(-c4cccnc4)cn23)cc(OC)c1OC	.	53.5*	.	.	46.0*
CCOc1ccccc1C1CC(c2ccc(Br)cc2)Nc2nc(N)nn21 (configuration not stated)	i	-2.4	i	0.39	.
CNCCCN1c2ccccc2CCc2ccccc21	i	57.2*	i	-1.36	47.0*
COC(=O)[C@@H](CC(C)C)N(Cc1ccccc1)S(=O)(=O)N(Cc1ccccc1)[C@@H](CC(C)C)C(=O)OC	.	62.0*	.	.	-19.2
CCOC(=O)[C@H]1[C@H]2COc3ccc(C)cc3[C@@H]2N2C(=O)c3cc(Br)ccc3NC(=O)[C@@]12C	.	67.3*	.	.	76.5*
CCOc1ccc(Cl)cc1S(=O)(=O)N1CCC(C(=O)NCc2cccnc2)CC1	i	.	i	-1.65	.
CC(C)c1ccccc1OCC(=O)Nc1nnc(C2CC2)s1	.	8.0	.	.	.
O=C(CCN1CCCCC1)N1CCc2c([nH]c3ccccc23)C1c1cccnc1 (configuration not stated)	.	11.7	.	.	.
COc1ccc2[nH]c3c(c2c1)CCN1C(=O)C(CC(=O)NCC24CC5CC(CC(C5)C2)C4)C[C@H](C(=O)N(C(C)C)C(C)C)[C@@]31C (some centres not stated)	.	50.8*	.	.	58.6*
COC(=O)C1=C(C)N(Cc2ccccc2)C(=NCc2ccccc2)N[C@H]1c1ccccc1	.	104.8*	.	.	53.4*
CCc1nnc(NS(=O)(=O)c2ccc(NC(=O)c3cc(Cl)ccc3[N+](=O)[O-])cc2)s1	i	.	i	0.06	.
CC(C)CCNCC(O)CON=C1c2ccccc2-c2ccccc21 (configuration not stated)	i	64.2*	i	-4.47*	41.7*
CC(OC(=O)C1=COCCO1)C(=O)NC1CCCCC1C (configuration not stated)	.	14.2	.	.	.
COc1ccc(-c2cc(NC=O)c3ncc(-c4ccc(OC)c(OC)c4)n3c2)cc1	.	55.6*	.	.	65.5*
COC(=O)C1=C(C)N(Cc2ccccc2)C(=NCc2cc(OC)c(OC)c(OC)c2)N[C@H]1c1ccc(Br)cc1	.	61.7*	.	.	62.5*
CC(=O)Nc1ccc(Oc2nc(-c3ccccn3)nc3ccccc23)cc1	i	63.6*	i	-0.21	3.1
CN(C1CCCCC1)S(=O)(=O)c1ccc2c(c1)c(=O)c(C(=O)NCCCN1CCCC1)cn2C	i	17.4	i	-0.02	.
SMILES	CHT allo act	H9c2 TAG inh	CHT inh	Kir21 inh	H9c2 TAG conf
CC(NC(=O)CC1CCCCC1)c1ccccc1 (configuration not stated)	i	-7.6	i	-0.1	.
CO[C@H]1C=CO[C@@]2(C)Oc3c(C)c(O)c4c(O)c(c5c(c4c3C2=O)NC2(CCN(CC(C)C)CC2)N=5)=NC(=O)C(C)=CC=C[C@H](C)[C@H](O)[C@@H](C)[C@@H](O)[C@@H](C)[C@H](OC(C)=O)[C@@H]1C	i	.	i	-0.74	.
CCn1c(SCC(=O)Nc2nc(-c3ccc(C)cc3)cs2)nnc1-c1ccccc1O	i	80.4*	i	0.43	67.5*
O=C(C[n+]1cc(-c2ccccc2)n2c1CCCCC2)c1ccc(Cl)cc1	i	.	i	0.74	.
COCn1c(-c2ccc(OC)cc2)nc2ccccc21	i	-7.8	i	0.04	.
CN1N=C(N)c2cn(C3OC(COP(=O)(O)O)C(O)C3O)c3ncnc1c23 (configuration not stated)	.	51.8*	.	.	64.2*
C[C@@]12C(=O)Nc3ccc(Br)cc3C(=O)N1[C@H]1c3cc(Br)ccc3OC[C@@H]1[C@@H]2c1ccccc1	i	72.9*	i	.	61.6*
CC(=O)c1ccc(N2CCN(C(=O)C3CCCN3S(=O)(=O)c3cccc4nsnc34)CC2)cc1 (configuration not stated)	i	.	i	0.42	.
CC(=O)Nc1ccc(S(=O)(=O)NCC2CCCO2)cc1 (configuration not stated)	i	0.9	i	-0.96	.
CCC(=O)N1CCN(c2ccc(Cl)cc2NC(=O)Cc2ccccc2)CC1	i	19.1	i	.	.
CCC(C)c1ccccc1NC(=O)COc1ccc(-n2cnnn2)cc1 (configuration not stated)	.	8.8	.	.	.
COc1cc(CC(=O)OCC(=O)Nc2ccc(N(C)C)cc2)cc(OC)c1OC	.	-44.2	.	.	.
COCCS(=O)(=O)N(Cc1ccc(Br)cc1)[C@@H](C)C(=O)OC	.	52.5*	.	.	-2.8
CCN1CCN(c2ncc3c(n2)CC(c2cc(OC)c(OC)c(OC)c2)CC3=O)CC1 (configuration not stated)	i	60.2*	i	-0.04	81.6*
Cc1ccc(-n2nc3c(=O)n(CC(=O)NCCc4cccs4)nc(C)c3c2C)cc1	i	.	i	-0.48	.
COc1ccc(-c2nc(-c3ccccc3)c(-c3cc([N+](=O)[O-])ccc3C)[nH]2)cc1OC	i	50.1*	i	0.22	57.7*
COc1ccccc1CNCc1cc(OC)c(OC)cc1OC	i	.	i	-0.37	.
CNC(=S)NN=C(C)c1ccc(OC)cc1O	.	71.5*	.	.	41.3*
CCOC(=O)[C@H]1[C@H]2COc3ccc(Cl)cc3[C@@H]2N2C(=O)c3cc(OC)ccc3NC(=O)[C@@]12C	i	57.5*	i	.	41.2*
O=C1C(Cl)=C(NCc2ccco2)C(=O)c2ccccc21	.	64.9*	.	.	46.5*
CC(N=C1NS(=O)(=O)c2ccccc21)C(=O)NCc1ccc(F)cc1 (configuration not stated)	.	-13.8	.	.	.
COc1ccc2cc(Br)ccc2c1CC(=O)NC1CC(C)(C)NC(C)(C)C1	i	63.6*	i	-1.43	12.4
Cc1ccc(-c2csc(NC(=O)CSc3nc4ccccc4c(=O)n3CCCN(C)C)n2)cc1	i	70.4*	i	-1.59	82.8*
